Source: PubChem (several laboratories)
Hits are enriched below; roughly 4.8% of the tested compounds scored in any of these assays.
hgDAF-12 ag: hgDAF-12 agonism, primary luciferase screen; HEK293 GAL4-hgDAF12 UAS-luciferase reporter, agonist luminescence; normalized to butyrate control; activation, % at 6.8 µM; 1.8% of 370,000 active; AID 687014;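 active means activation above a cutoff set at the mean of all screened compounds plus 3 SD, cut at about 10% in these data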;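 further: 0% = DMSO wells and 100% = sodium butyrate wells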
DAX1 inh-1: inhibits human nuclear receptor DAX1 | P51843 | HEK293 Gal4-DAX1 luciferase reporter, luminescence | inhibition, % at 6.75 µM | 0.99% of 340,000 active | AID 504766;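 active means inhibition above the mean over all tested compounds plus 3 SD, cut at about 4.2% in these data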;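 further: 0% = DAX1-transfected cells with DMSO and 100% = empty-vector control cells with DMSO; inhibition shows as a rise in luminescence from relieved DAX1 repression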
Target sequence (P51843 207-470 limits assumed): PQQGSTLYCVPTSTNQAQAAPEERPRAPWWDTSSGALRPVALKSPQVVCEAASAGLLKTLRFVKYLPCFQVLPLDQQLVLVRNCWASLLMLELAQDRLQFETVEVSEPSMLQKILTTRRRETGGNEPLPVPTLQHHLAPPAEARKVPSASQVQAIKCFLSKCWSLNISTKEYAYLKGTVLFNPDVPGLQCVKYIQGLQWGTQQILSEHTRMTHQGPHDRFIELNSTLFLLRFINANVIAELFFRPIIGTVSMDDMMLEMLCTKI
NR1D1 modulator: Rev-erb alpha (human) modulation | P20393 | Rev-erbα–FITC-DNA binding, fluorescence polarization, 90 min | activity, % at 10 µM | 0.79% of 370,000 active | AID 1259318;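 active means activity above about 14%, limit read from the data; passing the limit was not always enough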;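 further: 0% = DMSO wells with 35 nM protein and 100% = DMSO wells with 750 nM protein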
ssDAF-12 act: S. stercoralis DAF-12 activation, primary screen; 1% of 370,000 active; activation, % at 6.8 µM; HEK293 ssDAF-12/GRIP1 lit1-tk-luc reporter, luminescence; % of 3 µM dafachronic acid response; AID 652126;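 active means activation above the mean over all tested compounds plus 3 SD, cut at about 0.9% in these data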;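 further: 0% = DMSO-only wells and 100% = 3 µM delta7-dafachronic acid wells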
hcDAF12 agonist: activates DAF-12 receptor from parasite H. contortus; HEK293 hcDAF-12 lit1-tk-luc reporter, luminescence; 0% DMSO, 100% Δ7-dafachronic acid; activation, % at 6.8 µM; 1.4% of 370,000 active; AID 652067;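 active means activation above the mean of all tested compounds plus 3 SD, cut at about 5.5% in these data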;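 further: 100% = response to 3 µM Δ7-dafachronic acid high control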
DAX1 inh-2: DAX1 (NR0B1) inhibition, primary screen. HEK293T StAR-luciferase reporter, SF-1/DAX-1 repression relief. inhibition, % at 6.8 µM. 1.1% of 370,000 active. AID 652010;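 active means inhibition above the mean over all tested compounds plus 3 SD, cut at about 3.6% in these data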;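 further: 0% = DAX-1 cells with DMSO and 100% = cells lacking DAX-1 with DMSO; higher inhibition means more luminescence from relief of DAX-1 repression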
Starred values were filed as active, the others as inactive; . = not tested or not shown.

SMILES	hgDAF-12 ag	DAX1 inh-1	NR1D1 modulator	ssDAF-12 act	hcDAF12 agonist	DAX1 inh-2
COc1ccc(NC(=S)c2ccc(N(C)C)cc2)cc1	9	2	-1	0	4	3.8*
N#Cc1nc(Cc2ccccc2)oc1N1CCCC1	2	6.2*	1	-1	-1	0
CCCCCCOc1ccc(C(CC(N)=O)C(=O)O)cc1 (stereo unspecified)	-2	4.4*	-3	0	-1	0
O=C(NNC(=O)c1ccc([N+](=O)[O-])cc1Cl)c1ccncc1	3	1	4	1.0*	3	1
Nc1c(C(=O)c2ccc(Cl)cc2)oc2ccccc12	12*	0	3	1.8*	5	1
CC(C)(C)C(=O)OC12CCCN(C1)/C(=C/c1ccc(C#N)cc1)C2 (stereo unspecified)	-1	.	10	0	1	0
COCc1cc(N2CCN(C(=O)OC(C)(C)C)C[C@@H]2C)ccc1N1CC[C@@H](O)C1	1	.	3	-1	-1	-1
Cc1cc(C)nc(Nc2ccccc2Br)n1	-1	0	6	-1	-1	-1
COc1cccc(NC(=O)C2(C)CCN2C(=O)Cc2ccc(-c3ccccc3)cc2)c1 (stereo unspecified)	-3	.	0	-2	-3	-1
Cc1ccc(C(=O)Nc2nc(C)c(C(=O)N(C)C)s2)o1	2	2	-2	-1	2	4.4*
Cc1ccc(OCC(=O)NN=C2c3ccccc3-c3ccccc32)cc1	-2	0	0	-1	1	0
O=C(Nc1ccccc1O)c1cc2cc(Br)ccc2oc1=O	7	2	-10	1.1*	2	0
C[C@@H](CO)N(Cc1cn(Cc2ccccc2)nn1)S(=O)(=O)c1ccccc1Br	0	.	-1	-1	-2	0
Cc1nc2ccccc2c2oc(C(=O)NCCN3CCN(C)CC3)cc12	12*	3	1	-1	0	0
COc1ccc(-c2csc(NC(=O)COC(=O)C3=COCCO3)n2)cc1	8	3	-2	-1	3	3
CC1CCN(C(=O)Cn2c(=O)oc3cc(S(=O)(=O)N4CCCCC4)ccc32)CC1	-1	4.9*	-5	-1	-1	2
Cc1ccc2[nH]cc(CCNC(=O)CN3C(=O)c4ccccc4C3=O)c2c1	-2	-1	3	-2	-1	1
O=C(Nc1ccc(C(=O)O)cc1)/C(=C\c1ccc([N+](=O)[O-])cc1)NC(=O)c1ccco1	-2	4.3*	1	-1	0	0
CCN(CC)C(=O)C(=O)Nc1ccc(OCc2ccccc2)cc1	12*	0	7	-1	-1	0
CC(C)C(OC(=O)c1cccs1)C(=O)NCc1ccccc1 (stereo unspecified)	1	0	0	-2	-1	1
COc1ccc(C(=O)c2cccc(C(=O)c3ccc(OC)c(C)c3)c2)cc1C	3	0	-1	-1	-1	0
O=C(NC(=S)NC1CCCC1)c1ccccc1	13*	1	-3	0	4	3.9*
Fc1ccc(CSc2nncn2NCc2ccccc2)cc1	0	6.9*	0	-2	1	0
O=C(O)C(=O)Nc1nc(-c2ccc3c(c2)OCCO3)cs1	2	0	7	-1	2	2
O=C(NC(=S)Nc1cccnc1Cl)c1ccc(F)cc1	9	5.4*	0	0	4	1
SMILES	hgDAF-12 ag	DAX1 inh-1	NR1D1 modulator	ssDAF-12 act	hcDAF12 agonist	DAX1 inh-2
Cc1nc2ccc(F)cc2cc1C(=O)NCC1CCCO1 (stereo unspecified)	-1	0	-3	0	5.8*	0
Cc1cccc(NC(=O)Nc2cccc(C#N)c2)n1	4	5.4*	9	0	-1	1
Cn1c(=S)[nH]c2ccccc21	0	4.7*	-1	-1	5.9*	1
COc1cccc(CNC(=O)[C@H]2CCCN2C(=O)[C@H]2CCCN2C(=O)c2ccccc2)c1	-1	.	-5	-1	-1	1
O=C(CSc1ccccn1)Nc1ccc(NC(=O)CSc2ccccn2)cc1	0	0	4	-1	2	-1
COc1cc(C2Nc3ccccc3C(=O)N2c2ccc3c(c2)OCCO3)ccc1OCC(C)C (stereo unspecified)	12*	-3	-3	0	5	2
Cc1nc(CN(C)C(=O)c2cc(COc3c(F)cccc3F)on2)cs1	-5	2	-1	-1	0	0
Cc1cc(NC(=O)CCCC(=O)N(CC(=O)NCCc2ccccc2)Cc2ccc(F)cc2)no1	-2	0	-6	1.1*	0	-1
CCCCNc1c(-c2ccc(OC)c(SC(C)CC)c2)nc2cnccn12 (stereo unspecified)	-2	-2	-4	-1	1	0
COc1ccc(C(=O)NCc2ccc(OCCN(C)C)cc2)cc1OC	-4	0	-1	-2	5.6*	1
COc1ccc(-c2noc(C3CCCN(C(=O)Nc4cc(C)cc(C)c4)C3)n2)cc1 (stereo unspecified)	2	.	-3	0	2	1
O=C(NCCN1C(=O)C2C3C=CC(C3)C2C1=O)Nc1cccnc1 (stereo unspecified)	-1	-1	1	-1	-1	0
O=C(OC12CCCN(C1)/C(=C/c1cccc(Cl)c1)C2)c1ccccc1 (stereo unspecified)	2	.	-1	-1	0	0
N#C/C(=C\Nc1ccc2cn[nH]c2c1)c1nc(-c2ccccc2)cs1	-1	-1	-4	-1	0	-1
CCn1c(SCC(=O)C(C)(C)C)nnc1-c1ccccc1OC	1	1	4	-1	0	-1
O=C(Cn1cc2c(n1)CCCCC2)N1CCc2ccccc2C1	0	0	-7	-1	-1	0
CCn1c(C)nc2cc(NC(=O)Nc3cccc(C(C)=O)c3)ccc21	12*	1	-6	0	1	0
COc1ccc(/C=C2\SC(=Nc3ccccc3OC)NC2=O)cc1	2	4.3*	-3	-2	-3	-1
C(=N\Nc1nc(-c2ccccc2)cs1)/c1cccs1	3	2	5	0	5.8*	1
Cn1cc([N+](=O)[O-])c(C(=O)NCc2cc3ccccc3[nH]2)n1	3	1	-3	1.8*	3	1
COc1ccccc1C(O)Cc1nc2ccccc2n1C (stereo unspecified)	4	0	4	-1	1	0
Cc1cccc(NC(=O)Nc2cc(C)cc(C)n2)c1	13*	-1	0	0	5	1
